Hits are enriched below; roughly 3% of the tested compounds scored in any of these assays.
KCNH2 WT inh: blocks the wildtype human KCNH2 potassium channel. 340,000 tested, 0.37% active. Q12809. U2OS, BacMam KCNH2, thallium flux FluxOr; active compounds read low. activity change, % at 1.84 µM;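 active = maximum activity change below -70%; inconclusive = maximum activity change between -70% and -50%; inactive = maximum activity change above -50%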; also: % is scaled to controls: 0 for no effect and ±100 for the full control effect
Target sequence (Q12809 whole entry, looked up): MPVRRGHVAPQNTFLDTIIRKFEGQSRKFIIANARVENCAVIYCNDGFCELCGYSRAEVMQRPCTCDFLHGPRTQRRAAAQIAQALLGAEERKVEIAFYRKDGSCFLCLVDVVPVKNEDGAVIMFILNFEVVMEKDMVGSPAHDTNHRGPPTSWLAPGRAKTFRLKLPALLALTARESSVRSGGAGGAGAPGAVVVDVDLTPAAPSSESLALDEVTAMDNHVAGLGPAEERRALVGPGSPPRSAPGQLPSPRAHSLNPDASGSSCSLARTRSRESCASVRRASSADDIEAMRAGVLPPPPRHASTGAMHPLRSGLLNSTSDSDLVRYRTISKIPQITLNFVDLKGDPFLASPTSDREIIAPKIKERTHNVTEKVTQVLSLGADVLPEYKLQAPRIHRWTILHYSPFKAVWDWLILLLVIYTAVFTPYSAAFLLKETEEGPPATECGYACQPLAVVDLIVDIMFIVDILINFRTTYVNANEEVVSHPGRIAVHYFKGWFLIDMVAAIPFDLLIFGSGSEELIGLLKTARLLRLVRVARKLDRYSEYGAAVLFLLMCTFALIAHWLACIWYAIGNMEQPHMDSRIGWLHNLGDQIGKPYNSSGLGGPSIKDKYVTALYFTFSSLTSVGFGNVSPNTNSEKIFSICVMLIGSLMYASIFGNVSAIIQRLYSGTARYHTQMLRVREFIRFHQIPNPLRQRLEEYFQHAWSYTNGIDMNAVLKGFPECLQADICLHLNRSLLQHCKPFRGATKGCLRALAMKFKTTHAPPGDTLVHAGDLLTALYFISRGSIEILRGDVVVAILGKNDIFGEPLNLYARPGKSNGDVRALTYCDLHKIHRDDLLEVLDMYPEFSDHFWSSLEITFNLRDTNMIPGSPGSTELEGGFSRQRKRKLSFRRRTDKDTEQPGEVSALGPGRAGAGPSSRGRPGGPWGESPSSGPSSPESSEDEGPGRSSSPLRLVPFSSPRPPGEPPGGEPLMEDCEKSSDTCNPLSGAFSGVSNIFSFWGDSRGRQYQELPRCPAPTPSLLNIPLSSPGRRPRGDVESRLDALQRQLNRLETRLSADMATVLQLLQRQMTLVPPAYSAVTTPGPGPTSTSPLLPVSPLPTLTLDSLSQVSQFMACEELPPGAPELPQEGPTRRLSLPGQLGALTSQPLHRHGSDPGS
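U2OS cells were transduced with wild-type KCNH2 virus (2.03 x 10^8 / mL) for 4 h at room temperature, then cultured overnight at 37 C. Thallium flux was read with FluxOr dye. Rate constants were normalized to DMSO controls.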
BCR signal inh: inhibitors of chronic active B-cell receptor signaling; ABC-DLBCL IkBa-CBG/CBR reporter, luminescence ratio, 4 h; Potency, µM (highest dose often 46.1 µM), for the others: top-dose activity change, negative = inhibition, hits mostly inhibitors; 340,000 tested, 0.05% active; active = well fitted inhibition curve with a large enough effect in the signal ratio, with a control signal flat, not every such curve was filed as active; inconclusive = small, poorly fitted or top-dose-only effect, or effect the other way, or a change in a side signal; the % refers to the signal ratio;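 also: potency is read from the fitted curve at half-maximal effect; plate controls were basal doxycycline-induced cells for no effect and cells given 10 µM MG132 for full effect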
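Concentration-response series (up to 46 uM) were applied to TMD8 dual-reporter cells for 4 h at 37C with doxycycline. Green/red ratio, after filter-overlap correction, defined %Activity; red signal alone was normalised to basal cells and zero luminescence.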
LDHA block: LDHA (human) enzyme inhibition; AID 1347041; 480,000 tested, 0.15% active; P00338; purified LDHA, NADH/diaphorase-resazurin fluorescence; active compounds read low; activity change, % (values are at about 110 or 230 µM); in the data active = activity change below about -30%; inconclusive = mostly about -25% to -30%;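 also: plate controls were DMSO wells for no effect and wells without enzyme for full effect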
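Resorufin fluorescence (ex540/em590), read at 0 and 20 min after diaphorase/resazurin addition, reports the NADH left after a 5 min room-temperature reaction of 2 nM human LDH5 with 0.06 mM NADH and 0.2 mM pyruvate.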
ALOX12 inh: inhibitors of human 12S-lipoxygenase ALOX12. Potency, µM (top dose mostly 108 µM), inactives show at the top dose activity change, negative = inhibition, hits mostly inhibitors. purified 12hLO, xylenol orange hydroperoxide absorbance. AID 1671190. 580,000 tested, 1.1% active; active = well fitted inhibition curve with a large enough effect; inconclusive = small, poorly fitted or top-dose-only effect, or another doubt; inactive = no such curve, though single readings can be large or run the other way; also: potency is read from the fitted curve at half-maximal effect; % is scaled to controls: 0 for no effect and ±100 for the full control effect
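Purified human 12hLO (150 nM final) in 25 mM Hepes, 0.01% Triton X-100, pH 7.0 was preincubated 15 min at room temperature with compound. Then 40 uM arachidonic acid was added, 30 min. Hydroperoxide was read by Fe-XO absorbance ratio 573/405 nm.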
ClpP mod: qHTS Assay for Activators of ClpP | Potency, µM (doses to about 57.5 µM), for inactives: top-dose activity change, negative = active | purified B. subtilis ClpP, FRET peptide cleavage, 20 min | 340,000 tested, 1.9% active; active = well fitted falling curve with a large enough effect; inconclusive = small, poorly fitted or top-dose-only effect; inactive = no such curve, though single readings can be large or run the other way; also: potency is read from the fitted curve at half-maximal effect; the source files actives as falling curves though it sought activators and does not explain the sign; nearly all actives have a fitted effect of over 65% in size
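ClpP 10 microg/mL final, pH 8 Tris/KCl buffer with BSA, glycerol, Tween-20; compound pinned in; FRET-FV substrate; RT 20 min; Ex320/Em430; ΔFRET vs ADEP 5.8 microM, DMSO, no enzyme.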
KCNH2 3.1 block: KCNH2 3.1 (human) potassium channel inhibition. U2OS KCNH2 3.1, thallium flux FluxOr; active compounds read low. activity change, % (tested at about 1.8 µM). 340,000 tested, 0.95% active;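 active = maximum activity change below -70%; inconclusive = maximum activity change from -70% to -50%; inactive = maximum activity change above -50%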;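 also: thallium influx rate constant from kinetic fluorescence after stimulation buffer; % is scaled to controls: 0 for no effect and ±100 for the full control effect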
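U2OS cells transduced with KCNH2 3.1 mutant virus (1.77 x 10^8 /mL, 4 h), plated overnight at 37 C, loaded 45 min with FluxOr dye plus Red40 quencher. Thallium flux rate constant from kinetic reads after stimulation buffer, normalised to controls.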
An asterisk follows results filed as active; i = inactive; ? = inconclusive; . = not tested or not shown; [ ] = remark or other dose.

SMILES	KCNH2 WT inh	BCR signal inh	LDHA block	ALOX12 inh	ClpP mod	KCNH2 3.1 block
CN1/C(=C\C(=S)Nc2ccccc2)C(C)(C)c2ccccc21	i	-1%	-6	-17%	.	26
CN(C)CCNC(=S)NC(c1ccc2c(c1)CCC2)c1cccs1 (stereo not given)	.	.	-12	?	.	.
CC(Sc1ccccc1C(=O)NCC(=O)C(C)(C)C)C(=O)Nc1ccccc1 (stereo not given)	.	.	-8	?	.	.
CCCN(CCC)CCCNC(=O)c1cn(CCOC)c(=O)c2c1c1ccccc1n2C	-17	-9%	-2	-11%	14µM*	3
CCC(=O)Nc1cccc2c1C(=O)N(C)C2=O	4	?	0	-8%	25µM*	1
CCCc1noc(-c2ccn3c(CNC(=O)c4ccc(CC)cc4)nnc3c2)n1	.	.	.	40µM*	.	.
O=C1/C(=C\c2ccccc2)CN(C(=O)CCN2CCCCC2)C/C1=C/c1ccccc1	-17	.	3	-17%	?	-75*
COc1cccc(C(=O)NC2CC(C)(C)Cc3c2cnn3-c2cccc(F)c2)c1OC (stereo not given)	6	8%	-8	?	14µM*	.
CN(CC(=O)Nc1ccc(Cl)cc1)C(=O)COc1cccc(F)c1	.	.	1	40µM*	.	.
O=C(/C=C/c1ccc(Br)cc1)c1ccc(NC(=O)c2ccco2)cc1	0	5%	-8	-22%	1%	-3
C=CCOC(=O)C(C#N)c1nc2ccccc2nc1N1CCN(Cc2ccc3c(c2)OCO3)CC1 (stereo not given)	-111*	?	-2	?	-9%	-103*
CCOc1ccc(CC(=O)NNC(=S)NCCCOC)cc1OCC	.	.	5	9%	.	.
CC1CN(C2CCN(S(=O)(=O)c3ccc(F)cc3)CC2)CC(C)O1 (stereo not given)	0	22%	-21	-18%	0%	2
COc1cc(/C=C/C(=O)OCC(=O)N2CCc3ccccc32)cc(OC)c1OC	0	.	-4	7%	4%	9
COCCn1c(=N)c(C(=O)NCc2ccco2)cc2c(=O)n3ccccc3nc21	-8	1%	1	15%	28µM*	-9
COc1ccc(NC(=O)c2cc(-c3ccc(C)o3)nc3ccccc23)c(OC)c1	-27	.	-3	?	-9%	2
CCCCn1c(N)c(N(CC)C(=O)Cn2c(CC)nc3ccccc32)c(=O)[nH]c1=O	.	.	6	25µM*	.	.
CCOC(=O)C(=O)Nc1ccc(NC(C)=O)cc1	.	.	-9	?	.	.
Cc1ccc(NC(=S)NCCc2c[nH]c3ccccc23)cc1	-1	4%	-5	?	0%	-7
O=C(CC1(C(=O)O)CCCCC1)Nc1ccccc1CO	.	.	1	?	.	.
Cc1ccc(CNC(=O)c2ccc(NC(=O)Cn3c(C)cc(C)c(C#N)c3=O)cc2)o1	.	.	0	3%	.	.
CCCOc1ccc(C(=O)NNC(=S)NC(=O)c2ccccc2)cc1	?	?	-10	35µM*	-1%	-1
O=C(O)c1ccc2c(c1)C(=O)N(NC(=O)c1ccccc1)C2=O	-230*	?	-1	5%	1%	-8
Cn1c(=O)[nH]c(=O)c2[nH]c(CN3CCN(c4ccccc4F)CC3)nc21	.	.	9	?	.	.
CNC(=O)[C@@H](c1ccccc1F)N1CCC[C@H]1C(=O)NC1CC1	.	.	.	25µM*	.	.
SMILES	KCNH2 WT inh	BCR signal inh	LDHA block	ALOX12 inh	ClpP mod	KCNH2 3.1 block
O=[N+]([O-])c1ccc(CN2CCN(c3ccc4ccccc4n3)CC2)cc1	?	?	-10	50µM*	.	-99*
Cc1ccccc1NC(=O)COC(=O)c1ccc2ccccc2n1	.	.	5	5%	.	.
COc1ccc(OC)c2c(C)cc(N3CCN(C(=O)c4ccc(C)cc4)CC3)nc12	2	0%	-1	-3%	.	10
O=C(O)c1nc(NCc2ccccc2)ncc1Cl	.	0%	-4	0%	-22%	18
COc1ccc(-c2nc3ccccc3n2Cc2ccc(C)cc2)cc1	-122*	.	1	-16%	?	.
Oc1ccc(/C=N/NC(=S)NC2CC3CCC2C3)cc1 (stereo not given)	-9	-7%	0	18µM*	.	1
COc1ccc(-c2cc(C[C@H]3CNCC[C@H]3CC(=O)NCc3ccc(F)cc3)no2)cc1	.	.	.	-12%	.	.
CCOC(=O)N1CCC2(CC1)CC(=O)c1c(ccc3oc(C(=O)O)c(C)c13)O2	-1	9%	-4	-25%	35µM*	-4
CN(C)c1ccc(/C=N/NC(=S)NCc2ccco2)cc1	7	-14%	0	3%	25µM*	-2
O=C(c1ccncc1)N(c1ccc(N2CCOCC2)cc1)C(c1ccccc1)c1nc2ccccc2[nH]1 (stereo not given)	.	.	13	11µM*	-8%	.
Cc1cc(F)ccc1S(=O)(=O)Nc1ccc(C(=O)N2CCCCCC2)cc1	-10	-3%	-2	1%	-1%	-13
COc1cc(SC)ccc1C(=O)OCC(=O)NCC(C)C	5	?	0	-11%	40µM*	3
COc1ccc(C2Nc3ccccc3C(=O)N2Cc2ccccc2)cc1CSc1ccccn1 (stereo not given)	0	-1%	3	-19%	14µM*	-14
Cc1cc(C)c2c(N)c(C(=O)Nc3nccs3)sc2n1	4	?	1	0%	35µM*	3
CCNc1nc(SCC(=O)NC(=O)NC)nc2ccccc12	.	.	6	-43%	.	.
C[C@@H]1CN([C@H](C)CO)C(=O)CCCn2nncc2CO[C@H]1CN(C)C	-4	.	-33*	10%	1%	-5
CC(=O)N1CCC(Oc2ccc(Cl)cc2C(=O)NCCOc2cccnc2)CC1	.	.	.	42%	.	.
Cc1cccc(C)c1NC(=O)Cn1cc(S(=O)(=O)Cc2ccc(F)cc2)c2ccccc21	.	.	-8	50µM*	-5%	.
CC(C)c1ccc(NC(=S)NC2CCCCCC2)cc1	19	6%	-5	-21%	.	-6
OC(CNCCc1ccccc1)COc1ccc(OCC(O)CNCCc2ccccc2)cc1 (stereo not given)	-3	?	-2	0%	.	-13
COC(=O)C1(C(=O)OC)CCC(=O)CC1c1ccccc1 (stereo not given)	.	.	2	7%	.	.
COc1ccc(CC(=O)Nc2ccc3c(C)cc(=O)oc3c2)cc1OC	-11	0%	-7	9%	-8%	2
C=C(C)[C@@H]1CCC2(C(=O)OC)CC[C@]3(C)C(CCC4[C@@]5(C)C/C(=C\c6ccccc6)C(=O)C(C)(C)C5CC[C@]43C)C12 (stereo not given in full)	.	.	1	-1%	.	.
CC(=O)Nc1ccc(NC(=O)c2cc(=O)c3ccc(C)c(C)c3o2)cc1	.	.	-9	?	.	.
NC(=O)COc1ccc2cc(-c3ccc(F)cc3)c(=O)oc2c1	2	2%	-2	37%	.	0
CC[C@H]1CN(C(C)=O)CC[C@H]1CC(=O)Nc1ccccc1	.	.	.	37%[176 µM]	.	.

High-throughput results (PubChem BioAssay)
